Assay results published in PubChem BioAssay (NCATS).
Active and inactive are the calls of the source. No rule for the calls is given here.

tested on: HIV-1 nucleocapsid protein NCp7 (binding to TG oligonucleotide); test: HIV Nucleocapsid (AID 346); details: HIV-1 NC / fluorescein-TGTGTGTG probe, fluorescence polarization;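 also: potency is for inhibitors that block NC binding and lower polarization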
In short: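 Fluorescence polarization readout: labelled TG4xF oligo (10 nM) with 100 nM nucleocapsid protein, high-salt (250mM NaCl) Hepes pH 7.5 buffer containing zinc and fresh reducing agents. Compounds added by pin tool; incubation 1 hr, room temperature.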
Potency is read from the fitted curve at half-maximal effect.

Row | SMILES | Potency
1 | O=c1c(-c2ccc(Cl)cc2)nc2cnc(N3CCNCC3)nc2n1CCc1ccccc1 | > 20 µM (inactive)
2 | Cc1nc2cnc(N(C)C)nc2n(Cc2ccc(F)cc2)c1=O | > 20 µM (inactive)
3 | CC(C)NC(=O)N1CCCC2(CCN(C(=O)c3cccn3C)CC2)C1 | > 20 µM (inactive)
4 | O=C(c1ccco1)N1CCC2(CCCN(c3ncccn3)C2)CC1 | > 20 µM (inactive)
5 | COc1cccc(-c2ccc3ncnc(Nc4ccccc4)c3c2)c1 | > 20 µM (inactive)
6 | O=C(c1cnccn1)N1CCC[C@@]2(CCN(Cc3ccncc3)C2)C1 | > 20 µM (inactive)
7 | N#Cc1cccc(-c2nc(NCCN3CCOCC3)c3ccccc3n2)c1 | > 20 µM (inactive)
8 | FC(F)(F)c1ccccc1-c1nc(NCc2cccs2)c2ccccc2n1 | > 20 µM (inactive)
9 | CN(C)Cc1ccccc1-c1cncnc1NCc1cccnc1 | > 20 µM (inactive)
10 | COCCn1c(=O)cnc2cnc(Oc3ccc(OC)cc3)nc21 | > 20 µM (inactive)
11 | O=c1c(-c2ccc(F)cc2)nc2cnc(N3CCOCC3)nc2n1Cc1cccs1 | > 20 µM (inactive)
12 | CN(C)c1ncnc2ccc(-c3ccc4c(c3)OCO4)cc12 | > 20 µM (inactive)
13 | CN1CCN(c2ncc3ncc(=O)n(-c4ccccc4)c3n2)CC1 | > 20 µM (inactive)
14 | COc1ccc2[nH]cc(CCNc3nc(-c4cccnc4)nc4ccccc34)c2c1 | > 20 µM (inactive)
15 | O=C(c1ccncc1)N1CCC2(CC1)CCN(c1ccccc1)CC2 | > 20 µM (inactive)
16 | Cc1cccc(CNc2ncncc2-c2cccnc2)c1 | > 20 µM (inactive)
17 | O=c1c(-c2ccc(F)cc2)nc2cnc(N3CCNCC3)nc2n1-c1ccccc1 | > 20 µM (inactive)
18 | c1cncc(-c2cncnc2-n2ccnc2)c1 | > 20 µM (inactive)
19 | CN(C)C(=O)c1ccc(-c2ccc3ncnc(N(C)C)c3c2)cc1 | > 20 µM (inactive)
20 | CN(C)Cc1ccccc1-c1cncnc1NC1CC1 | > 20 µM (inactive)

Row | SMILES | Potency
21 | COc1cccc(-c2ccc3ncnc(NC4CCNCC4)c3c2)c1 | > 20 µM (inactive)
22 | N#Cc1cccc(-c2nc(NCc3ccccc3)c3ccccc3n2)c1 | > 20 µM (inactive)
23 | Cc1ccccc1-c1nc(NCc2cccnc2)c2ccccc2n1 | > 20 µM (inactive)
24 | COc1ccc2[nH]cc(CCNc3ncnc4ccc(-c5c(C)noc5C)cc34)c2c1 | > 20 µM (inactive)
25 | COc1ccc(NC(=O)N2CCC3(CC2)CCN(C(=O)c2cnccn2)CC3)cc1 | > 20 µM (inactive)
26 | COc1cccc(Cn2c(=O)cnc3cnc(N(C)C)nc32)c1 | > 20 µM (inactive)
27 | c1ccc(C(c2ccccc2)N2CCCC3(CCNCC3)C2)cc1 | > 20 µM (inactive)
28 | Cc1cccc(CNc2nc(-c3c(C)noc3C)nc3ccccc23)c1 | > 20 µM (inactive)
29 | CN(C)Cc1ccccc1-c1nc(N(C)Cc2ccco2)c2ccccc2n1 | > 20 µM (inactive)
30 | CC(=O)N1CCC2(CC1)CCN(C(=O)Nc1cccc(C#N)c1)CC2 | > 20 µM (inactive)
31 | COc1ccccc1-c1nccc(NCc2cccc(C)c2)n1 | > 20 µM (inactive)
32 | COC(=O)N1CCC[C@@]2(CCN(Cc3nccs3)C2)C1 | > 20 µM (inactive)
33 | COCCn1c(=O)c(-c2ccccc2)nc2cnc(OCc3ccccc3)nc21 | > 20 µM (inactive)
34 | Cc1nc2cnc(Oc3ccccc3)nc2n(C2CC2)c1=O | > 20 µM (inactive)
35 | COCCn1c(=O)c(-c2ccc(F)cc2)nc2cnc(Oc3ccc(OC)cc3)nc21 | > 20 µM (inactive)
36 | COc1cccc(Nc2ncc3ncc(=O)n(C[C@H]4CCCO4)c3n2)c1 | > 20 µM (inactive)
37 | COc1ccc2[nH]cc(CCNc3ncncc3-c3ccccc3OC)c2c1 | > 20 µM (inactive)
38 | CC(=O)NCCNc1ncncc1-c1ccccc1C(F)(F)F | > 20 µM (inactive)
39 | O=C(c1cccc(F)c1)N1CCC2(CCCN(c3ccccc3)C2)CC1 | > 20 µM (inactive)
40 | CCNc1ncc2nc(-c3cc(F)cc(F)c3)c(=O)n(C3CC3)c2n1 | > 20 µM (inactive)
